Experimental findings from PubChem BioAssay AID1259412 (Laboratorio de Genomica e Expressao (LGE), UNICAMP, 2018) are described below.

Assay [1] is described as follows: AOX inhibitors, oxygen consumption, profiling panel (AID 1259412).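 On growth (% of control): growth monitored over 72 h.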 The conditions noted are these: AOX-dependent respiration, at 500 µM; for growth (% of control): O2 uptake, measured here: growth; for O2 uptake (% of control): measured here: O2 uptake, control condition (no AOX).
Assay [2] relates to alternative oxidase (AOX). The description is as above. The following applies: AOX-dependent respiration, at 500 µM, stronger effect = lower value.
Setting [3] is: AOX-dependent treatment condition, stronger effect = lower value.

SMILES strings stand for the structures. Calls of active or inactive are those of the source. How the calls were made is not given here.

With `O=C(Nc1cccc(F)c1)c1cccc(I)c1`, the growth (% of control) was 64.5% in assay [1] (setting [3]) and 86.5% in assay [1] (control condition). For the same molecule, the O2 uptake (% of control) is 76% in assay [1] (stronger effect = lower value) and 23.7% (active) in assay [2].

Turning to `COc1cccc(C(=O)Nc2ccc(N3CCOCC3)cc2)c1`, the figures for the growth (% of control) in assay [1] (setting [3]) and in assay [1] (control condition) were 86.1% and 86.6%, respectively. Besides, the O2 uptake (% of control) in assay [1] (stronger effect = lower value) was determined as 102%; in assay [2] it was 92.3%.

`NC(=O)c1ccccc1NC(=O)c1cccc(F)c1`: the figures for the growth (% of control) in assay [1] (setting [3]) and in assay [1] (control condition) were 88.1% and 94.5%, respectively. In addition, the O2 uptake (% of control) in assay [1] (stronger effect = lower value) is 85.1%; in assay [2] it was 81% (inactive).

As to `O=C(Nc1cccc(I)c1)c1ccccc1`, the growth (% of control) in assay [1] (setting [3]) worked out at 95%; in assay [1] (control condition), 91%. For the same molecule, the O2 uptake (% of control) in assay [1] (stronger effect = lower value) was 78.6%; in assay [2] it was 17.3% (active).

In the case of `O=C(Nc1ccccc1)c1ccccc1`, the values for the growth (% of control) in assay [1] (setting [3]) and in assay [1] (control condition) were 69.8% and 94.3%, respectively. Besides, the O2 uptake (% of control) is 99.9% in assay [1] (stronger effect = lower value) and 67.2% (active) in assay [2].

In the case of `NC(=O)c1ccccc1NC(=O)c1cccc(I)c1`, the growth (% of control) was determined as 91.2% in assay [1] (setting [3]) and 98.8% in assay [1] (control condition). In addition, the results for the O2 uptake (% of control) in assay [1] (stronger effect = lower value) and in assay [2] were 87.5% and 35.5% (active), respectively.

As to `O=C(Nc1cccc(Cl)c1)c1cccc(F)c1`, the growth (% of control) in assay [1] (setting [3]) amounted to 17.8%; in assay [1] (control condition), 60.1%. In addition, the figures for the O2 uptake (% of control) in assay [1] (stronger effect = lower value) and in assay [2] were 78.3% and 24.6% (active), respectively.

In the case of `O=C(NCc1ccc2c(c1)OCO2)c1ccccc1`, the growth (% of control) was 56.1% in assay [1] (setting [3]) and 65.8% in assay [1] (control condition). The O2 uptake (% of control) is 99.1% in assay [1] (stronger effect = lower value) and 38.6% (active) in assay [2].

Consider `NC(=O)c1ccccc1NC(=O)c1ccccc1I`, for which the growth (% of control) in assay [1] (setting [3]) stood at 93.3%; in assay [1] (control condition), 82.7%. For the same molecule, the figures for the O2 uptake (% of control) in assay [1] (stronger effect = lower value) and in assay [2] were 112% and 84.5% (inactive), respectively.

On to `O=C(Nc1cccc(C(F)(F)F)c1)c1ccccc1`, for which the growth (% of control) in assay [1] (setting [3]) came out at 38.9%; in assay [1] (control condition), 71.4%. Further, the O2 uptake (% of control) in assay [1] (stronger effect = lower value) is 84%; in assay [2] it was 16.8% (active).

As to `O=C(Nc1cccc([N+](=O)[O-])c1)c1cccc(Cl)c1`, the growth (% of control) in assay [1] (setting [3]) was found to be 84.5%; in assay [1] (control condition), 90.6%. Further, the O2 uptake (% of control) is 93% in assay [1] (stronger effect = lower value) and 22.3% (active) in assay [2].

As for `O=C(Nc1cccc(F)c1)c1cccc(Cl)c1`, the growth (% of control) in assay [1] (setting [3]) was determined as 3.11%; in assay [1] (control condition), 70.3%. For the same molecule, the O2 uptake (% of control) in assay [1] (stronger effect = lower value) is 77.2%; in assay [2] it was 34.1% (active).

With `O=C(Nc1cccc(I)c1)c1cccc(Br)c1`, the growth (% of control) is 88.2% in assay [1] (setting [3]) and 103% in assay [1] (control condition). In addition, the O2 uptake (% of control) is 92% in assay [1] (stronger effect = lower value) and 14.3% (active) in assay [2].

For `O=C(Nc1ccccc1)c1cccc(I)c1`, the values for the growth (% of control) in assay [1] (setting [3]) and in assay [1] (control condition) were 67.8% and 86.4%, respectively. For the same molecule, the O2 uptake (% of control) is 87.7% in assay [1] (stronger effect = lower value) and 21.9% (active) in assay [2].

Consider `O=C(Nc1ccccc1)c1cccc(F)c1`, for which the figures for the growth (% of control) in assay [1] (setting [3]) and in assay [1] (control condition) were 73.9% and 101%, respectively. The O2 uptake (% of control) was 103% in assay [1] (stronger effect = lower value) and 61.8% (active) in assay [2].

For `NC(=O)c1ccccc1NC(=O)c1ccccc1`, the growth (% of control) in assay [1] (setting [3]) amounted to 84.2%; in assay [1] (control condition), 88.6%. Moreover, the O2 uptake (% of control) in assay [1] (stronger effect = lower value) was 93.9%; in assay [2] it was 91.2%.

With `NC(=O)c1ccccc1NC(=O)c1cccc(Cl)c1`, the figures for the growth (% of control) in assay [1] (setting [3]) and in assay [1] (control condition) were 65.4% and 68.9%, respectively. Also, the O2 uptake (% of control) is 85.8% in assay [1] (stronger effect = lower value) and 41.6% (active) in assay [2].

Consider `O=C(Nc1cccc(I)c1)c1cccc(F)c1`, for which the growth (% of control) in assay [1] (setting [3]) came out at 67.2%; in assay [1] (control condition), 97.5%. Moreover, the O2 uptake (% of control) in assay [1] (stronger effect = lower value) was 77.3%; in assay [2] it was 21.9% (active).

Turning to `Nc1cccc(S(=O)(=O)c2cccc(NC(=O)c3cccc(F)c3)c2)c1`, the growth (% of control) in assay [1] (setting [3]) stood at 84%; in assay [1] (control condition), 106%. The O2 uptake (% of control) was 104% in assay [1] (stronger effect = lower value) and 101% (inactive) in assay [2].

With `Nc1cccc(S(=O)(=O)c2cccc(NC(=O)c3ccccc3)c2)c1`, the growth (% of control) in assay [1] (setting [3]) was 93.3%; in assay [1] (control condition) it was 84.2%. In addition, the O2 uptake (% of control) in assay [1] (stronger effect = lower value) is 112%; in assay [2], 98.2% (inactive).

For the molecule `O=C(Nc1cccc(NC(=O)c2cccc(I)c2)c1)c1cccc(I)c1`, the growth (% of control) in assay [1] (setting [3]) came out at 107%; in assay [1] (control condition), 116%. The O2 uptake (% of control) is 106% in assay [1] (stronger effect = lower value) and 89% (active) in assay [2].

With `O=C(Nc1cccc(Br)c1)c1ccccc1I`, the growth (% of control) in assay [1] (setting [3]) was 57.8%; in assay [1] (control condition), 98.8%. Further, the O2 uptake (% of control) was 81% in assay [1] (stronger effect = lower value) and 10.4% (active) in assay [2].

As for `Cc1cccc(C(=O)Nc2ccc(N3CCOCC3)cc2)c1`, the growth (% of control) in assay [1] (setting [3]) was determined as 91%; in assay [1] (control condition), 96%. Moreover, the O2 uptake (% of control) in assay [1] (stronger effect = lower value) was 96.2%; in assay [2], 84.8% (inactive).

In the case of `O=C(Nc1cccc(Br)c1)c1cccc(I)c1`, the growth (% of control) in assay [1] (setting [3]) amounted to 103%; in assay [1] (control condition), 98.1%. Also, the O2 uptake (% of control) in assay [1] (stronger effect = lower value) was 89.6%; in assay [2], 20.2% (active).

Regarding `N#Cc1cccc(C(=O)Nc2ccc(N3CCOCC3)cc2)c1`, the growth (% of control) in assay [1] (setting [3]) is 96.5%; in assay [1] (control condition) it was 92.2%. Moreover, the values for the O2 uptake (% of control) in assay [1] (stronger effect = lower value) and in assay [2] were 105% and 90.5% (inactive), respectively.

As for `N#Cc1cccc(C(=O)Nc2ccccc2C(N)=O)c1`, the values for the growth (% of control) in assay [1] (setting [3]) and in assay [1] (control condition) were 99.3% and 85.5%, respectively. The O2 uptake (% of control) is 107% in assay [1] (stronger effect = lower value) and 95.7% (inactive) in assay [2].

For the molecule `O=C(Nc1cccc(NC(=O)c2cccc(F)c2)c1)c1cccc(F)c1`, the growth (% of control) in assay [1] (setting [3]) stood at 113%; in assay [1] (control condition), 133%. Further, the O2 uptake (% of control) in assay [1] (stronger effect = lower value) was 97%; in assay [2], 51.3% (active).

In the case of `O=C(Nc1cccc(Br)c1)c1ccccc1`, the results for the growth (% of control) in assay [1] (setting [3]) and in assay [1] (control condition) were 51.9% and 71.6%, respectively. Moreover, the O2 uptake (% of control) in assay [1] (stronger effect = lower value) is 88.5%; in assay [2], 15.7% (active).

With `O=C(Nc1cccc(Br)c1)c1cccc(Br)c1`, the growth (% of control) in assay [1] (setting [3]) came to 82.5%; in assay [1] (control condition), 91.3%. In addition, the O2 uptake (% of control) in assay [1] (stronger effect = lower value) was 81%; in assay [2] it was 16.5% (active).

On to `O=C(Nc1cccc(I)c1)c1cccc(Cl)c1`, for which the growth (% of control) was found to be 63.1% in assay [1] (setting [3]) and 82.8% in assay [1] (control condition). For the same molecule, the O2 uptake (% of control) in assay [1] (stronger effect = lower value) is 88.3%; in assay [2], 13.2% (active).

In the case of `O=C(Nc1ccc(-n2ccnc2)cc1)c1cccc(Br)c1`, the growth (% of control) in assay [1] (setting [3]) was 44.9%; in assay [1] (control condition), 75.3%. For the same molecule, the O2 uptake (% of control) in assay [1] (stronger effect = lower value) was 84.4%; in assay [2], 72.6% (active).

Turning to `Cc1cccc(C(=O)NCc2ccc3c(c2)OCO3)c1`, the figures for the growth (% of control) in assay [1] (setting [3]) and in assay [1] (control condition) were 41.6% and 48.8%, respectively. Further, the O2 uptake (% of control) was 99% in assay [1] (stronger effect = lower value) and 25.8% (active) in assay [2].

Regarding `Cc1cccc(C(=O)Nc2cccc(OCc3ccccc3)c2)c1`, the growth (% of control) in assay [1] (setting [3]) turned out to be 93.7%; in assay [1] (control condition), 109%. Besides, the results for the O2 uptake (% of control) in assay [1] (stronger effect = lower value) and in assay [2] were 108% and 67.8% (active), respectively.

`Cc1cccc(C(=O)Nc2cccc(Cl)c2)c1`: the growth (% of control) in assay [1] (setting [3]) stood at 14.9%; in assay [1] (control condition) it was 65.6%. Moreover, the O2 uptake (% of control) in assay [1] (stronger effect = lower value) was 87.4%; in assay [2], 20.9% (active).

`N#Cc1cccc(C(=O)Nc2cccc([N+](=O)[O-])c2)c1`: the growth (% of control) stood at 91.7% in assay [1] (setting [3]) and 101% in assay [1] (control condition). Further, the O2 uptake (% of control) in assay [1] (stronger effect = lower value) is 110%; in assay [2], 98.7%.

Regarding `COc1cc(NC(=O)c2cccc(F)c2)cc(OC)c1OC`, the growth (% of control) in assay [1] (setting [3]) is 92.8%; in assay [1] (control condition), 80.8%. For the same molecule, the O2 uptake (% of control) in assay [1] (stronger effect = lower value) was 93.1%; in assay [2], 98.7% (inactive).

In the case of `Cc1cccc(C(=O)Nc2ccccc2C(N)=O)c1`, the values for the growth (% of control) in assay [1] (setting [3]) and in assay [1] (control condition) were 74.2% and 73.9%, respectively. For the same molecule, the O2 uptake (% of control) in assay [1] (stronger effect = lower value) is 92.4%; in assay [2], 60.2% (active).

Regarding `O=C(Nc1cccc(NC(=O)c2ccccc2)c1)c1ccccc1`, the growth (% of control) was 106% in assay [1] (setting [3]) and 103% in assay [1] (control condition). The O2 uptake (% of control) in assay [1] (stronger effect = lower value) was 92.6%; in assay [2], 44% (active).

`O=C(Nc1cccc(Br)c1)c1cccc(F)c1`: the growth (% of control) in assay [1] (setting [3]) was found to be 22.3%; in assay [1] (control condition), 90.4%. In addition, the O2 uptake (% of control) in assay [1] (stronger effect = lower value) is 77.9%; in assay [2], 35.1% (active).
